Assay results as given in the supplement of paper PMC11732987, “Enantioselective OTUD7B fragment discovery through chemoproteomics screening and high-throughput optimisation” (Communications Chemistry, 2025).

Experiments:
Test in all cases: log2 ratio of Biotin-Ahx-Ub-VS probe labelling (fragment/DMSO); higher = less target engagement (more negative = stronger competition), active = hit call of the paper (q ≤ 0.05, log2 ratio ≤ -1)
Conditions in all cases: compound concentration: 200 uM; treatment time: 3 h
USP34 = USP34 (UniProt Q70CQ2)
How it was run: (§1)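 Global-median-normalised Spectronaut label-free quantities were compared by unpaired t-test, and values are average log2 ratios of fragment over vehicle. Only proteins with ≥2 unique peptides were used. HEK293T lysate (495 µg per sample) was treated in triplicate with fragment at 200 µM or vehicle for 3 h and then with Biotin-Ahx-Ub-VS at 0.5 µM final for 1 h. Labelled DUBs were then NeutrAvidin-enriched, digested with LysC and trypsin, and run by diaPASEF LC-MS/MS.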

USP36 = target: T1, USP36 (UniProt Q9P275)
T1 sequence (whole entry): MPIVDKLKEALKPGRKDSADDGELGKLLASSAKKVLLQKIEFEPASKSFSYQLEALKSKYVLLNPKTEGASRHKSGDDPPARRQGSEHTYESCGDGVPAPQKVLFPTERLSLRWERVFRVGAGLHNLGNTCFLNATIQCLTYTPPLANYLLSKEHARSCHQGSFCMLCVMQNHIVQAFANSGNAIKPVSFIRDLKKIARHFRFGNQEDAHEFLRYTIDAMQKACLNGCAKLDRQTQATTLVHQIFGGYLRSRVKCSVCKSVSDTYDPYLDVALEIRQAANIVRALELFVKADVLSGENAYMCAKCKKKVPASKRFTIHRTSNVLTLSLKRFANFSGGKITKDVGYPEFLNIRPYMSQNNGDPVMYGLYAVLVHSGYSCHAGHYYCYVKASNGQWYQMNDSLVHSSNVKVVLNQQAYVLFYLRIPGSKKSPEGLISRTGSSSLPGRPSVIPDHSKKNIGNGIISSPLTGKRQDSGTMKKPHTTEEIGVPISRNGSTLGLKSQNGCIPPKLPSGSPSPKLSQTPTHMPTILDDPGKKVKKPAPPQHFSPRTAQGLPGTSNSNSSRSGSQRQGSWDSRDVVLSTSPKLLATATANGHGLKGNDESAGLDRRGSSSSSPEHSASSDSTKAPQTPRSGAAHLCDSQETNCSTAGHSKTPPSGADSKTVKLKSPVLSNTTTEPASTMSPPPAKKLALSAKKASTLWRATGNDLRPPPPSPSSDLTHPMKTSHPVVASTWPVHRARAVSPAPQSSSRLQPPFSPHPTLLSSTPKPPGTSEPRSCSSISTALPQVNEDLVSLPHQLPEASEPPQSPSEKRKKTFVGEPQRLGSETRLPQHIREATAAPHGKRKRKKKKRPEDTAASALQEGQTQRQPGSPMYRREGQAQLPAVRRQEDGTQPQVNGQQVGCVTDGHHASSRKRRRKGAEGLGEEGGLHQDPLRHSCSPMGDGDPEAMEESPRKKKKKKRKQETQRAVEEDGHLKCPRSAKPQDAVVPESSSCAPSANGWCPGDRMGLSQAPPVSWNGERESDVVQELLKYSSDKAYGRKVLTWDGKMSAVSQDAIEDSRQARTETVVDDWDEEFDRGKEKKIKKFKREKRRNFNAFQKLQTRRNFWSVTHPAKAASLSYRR
How it was run: as §1

USP38 = target: T2, USP38 (UniProt Q8NB14)
T2 sequence (whole entry): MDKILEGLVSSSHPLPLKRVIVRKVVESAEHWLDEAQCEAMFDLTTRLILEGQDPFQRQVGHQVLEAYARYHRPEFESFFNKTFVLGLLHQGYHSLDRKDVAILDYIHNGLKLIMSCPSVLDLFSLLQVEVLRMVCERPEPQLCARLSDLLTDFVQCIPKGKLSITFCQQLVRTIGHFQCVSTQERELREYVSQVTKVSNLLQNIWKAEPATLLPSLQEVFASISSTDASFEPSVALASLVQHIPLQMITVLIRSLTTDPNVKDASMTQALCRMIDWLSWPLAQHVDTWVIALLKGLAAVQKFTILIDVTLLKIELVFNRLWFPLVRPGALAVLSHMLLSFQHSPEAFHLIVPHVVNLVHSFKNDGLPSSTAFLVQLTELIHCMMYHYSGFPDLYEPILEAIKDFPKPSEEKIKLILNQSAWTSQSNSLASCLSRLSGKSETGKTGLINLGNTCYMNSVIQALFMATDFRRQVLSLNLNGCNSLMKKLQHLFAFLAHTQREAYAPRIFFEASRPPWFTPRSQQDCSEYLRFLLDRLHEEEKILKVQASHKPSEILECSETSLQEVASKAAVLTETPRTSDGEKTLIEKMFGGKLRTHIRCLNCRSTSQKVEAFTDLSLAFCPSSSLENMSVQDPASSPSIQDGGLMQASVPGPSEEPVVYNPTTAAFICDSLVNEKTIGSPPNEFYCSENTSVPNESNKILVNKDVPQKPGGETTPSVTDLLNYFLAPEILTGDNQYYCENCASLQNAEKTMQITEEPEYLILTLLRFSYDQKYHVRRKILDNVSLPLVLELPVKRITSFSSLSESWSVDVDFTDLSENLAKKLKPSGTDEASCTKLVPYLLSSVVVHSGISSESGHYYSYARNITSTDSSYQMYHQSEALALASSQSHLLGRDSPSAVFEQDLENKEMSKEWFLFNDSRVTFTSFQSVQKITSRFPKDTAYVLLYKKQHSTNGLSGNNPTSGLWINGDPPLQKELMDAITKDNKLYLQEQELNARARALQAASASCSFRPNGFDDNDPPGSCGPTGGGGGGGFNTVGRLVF
How it was run: as §1

USP39 = target: T3, USP39 (UniProt Q53GS9)
T3 sequence (whole entry): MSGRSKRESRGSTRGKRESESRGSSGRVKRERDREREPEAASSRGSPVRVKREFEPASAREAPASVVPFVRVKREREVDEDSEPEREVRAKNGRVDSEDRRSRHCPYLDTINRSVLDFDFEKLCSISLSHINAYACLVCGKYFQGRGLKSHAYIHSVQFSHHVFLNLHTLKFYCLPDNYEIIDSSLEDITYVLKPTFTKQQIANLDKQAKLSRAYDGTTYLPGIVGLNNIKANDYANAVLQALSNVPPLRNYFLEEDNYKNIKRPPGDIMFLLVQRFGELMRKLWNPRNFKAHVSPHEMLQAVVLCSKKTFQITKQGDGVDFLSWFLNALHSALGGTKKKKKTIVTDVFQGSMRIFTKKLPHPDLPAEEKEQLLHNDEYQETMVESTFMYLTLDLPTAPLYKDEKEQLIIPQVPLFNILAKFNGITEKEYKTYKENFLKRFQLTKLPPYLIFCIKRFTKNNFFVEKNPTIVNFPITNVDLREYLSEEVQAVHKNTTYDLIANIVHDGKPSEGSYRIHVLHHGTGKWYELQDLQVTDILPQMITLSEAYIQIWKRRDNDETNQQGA
How it was run: as §1

USP4 = target: T4, USP4 (UniProt Q13107)
T4 sequence (whole entry): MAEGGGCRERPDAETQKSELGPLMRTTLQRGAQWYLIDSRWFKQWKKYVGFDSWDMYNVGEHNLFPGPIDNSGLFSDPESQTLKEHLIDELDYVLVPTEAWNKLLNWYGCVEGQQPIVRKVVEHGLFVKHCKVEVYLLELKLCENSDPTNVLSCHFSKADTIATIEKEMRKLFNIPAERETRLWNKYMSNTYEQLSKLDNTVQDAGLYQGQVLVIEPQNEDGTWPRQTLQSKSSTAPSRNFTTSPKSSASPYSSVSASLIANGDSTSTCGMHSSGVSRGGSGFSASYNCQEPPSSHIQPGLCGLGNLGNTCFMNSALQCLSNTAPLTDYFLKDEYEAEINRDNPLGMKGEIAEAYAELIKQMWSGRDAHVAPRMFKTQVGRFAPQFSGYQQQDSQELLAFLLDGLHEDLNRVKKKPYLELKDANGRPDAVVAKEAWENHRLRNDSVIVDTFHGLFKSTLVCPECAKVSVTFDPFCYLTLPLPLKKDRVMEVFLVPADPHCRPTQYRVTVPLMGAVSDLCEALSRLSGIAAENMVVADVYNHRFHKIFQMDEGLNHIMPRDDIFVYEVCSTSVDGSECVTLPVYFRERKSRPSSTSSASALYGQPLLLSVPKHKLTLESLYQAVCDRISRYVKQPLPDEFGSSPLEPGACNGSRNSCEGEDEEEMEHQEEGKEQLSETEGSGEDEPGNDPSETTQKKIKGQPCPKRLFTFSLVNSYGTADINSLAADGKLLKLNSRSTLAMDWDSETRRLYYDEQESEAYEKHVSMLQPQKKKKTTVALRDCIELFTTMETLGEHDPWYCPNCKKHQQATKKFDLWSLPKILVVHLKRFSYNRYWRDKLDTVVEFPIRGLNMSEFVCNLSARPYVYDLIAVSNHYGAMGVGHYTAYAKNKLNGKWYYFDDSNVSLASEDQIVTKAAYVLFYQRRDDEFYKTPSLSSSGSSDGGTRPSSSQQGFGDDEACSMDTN
How it was run: as §1

Measured: log2 ratio of Biotin-Ahx-Ub-VS probe labelling

Chain of USP34 (Q70CQ2 whole entry, the tested form may be a part): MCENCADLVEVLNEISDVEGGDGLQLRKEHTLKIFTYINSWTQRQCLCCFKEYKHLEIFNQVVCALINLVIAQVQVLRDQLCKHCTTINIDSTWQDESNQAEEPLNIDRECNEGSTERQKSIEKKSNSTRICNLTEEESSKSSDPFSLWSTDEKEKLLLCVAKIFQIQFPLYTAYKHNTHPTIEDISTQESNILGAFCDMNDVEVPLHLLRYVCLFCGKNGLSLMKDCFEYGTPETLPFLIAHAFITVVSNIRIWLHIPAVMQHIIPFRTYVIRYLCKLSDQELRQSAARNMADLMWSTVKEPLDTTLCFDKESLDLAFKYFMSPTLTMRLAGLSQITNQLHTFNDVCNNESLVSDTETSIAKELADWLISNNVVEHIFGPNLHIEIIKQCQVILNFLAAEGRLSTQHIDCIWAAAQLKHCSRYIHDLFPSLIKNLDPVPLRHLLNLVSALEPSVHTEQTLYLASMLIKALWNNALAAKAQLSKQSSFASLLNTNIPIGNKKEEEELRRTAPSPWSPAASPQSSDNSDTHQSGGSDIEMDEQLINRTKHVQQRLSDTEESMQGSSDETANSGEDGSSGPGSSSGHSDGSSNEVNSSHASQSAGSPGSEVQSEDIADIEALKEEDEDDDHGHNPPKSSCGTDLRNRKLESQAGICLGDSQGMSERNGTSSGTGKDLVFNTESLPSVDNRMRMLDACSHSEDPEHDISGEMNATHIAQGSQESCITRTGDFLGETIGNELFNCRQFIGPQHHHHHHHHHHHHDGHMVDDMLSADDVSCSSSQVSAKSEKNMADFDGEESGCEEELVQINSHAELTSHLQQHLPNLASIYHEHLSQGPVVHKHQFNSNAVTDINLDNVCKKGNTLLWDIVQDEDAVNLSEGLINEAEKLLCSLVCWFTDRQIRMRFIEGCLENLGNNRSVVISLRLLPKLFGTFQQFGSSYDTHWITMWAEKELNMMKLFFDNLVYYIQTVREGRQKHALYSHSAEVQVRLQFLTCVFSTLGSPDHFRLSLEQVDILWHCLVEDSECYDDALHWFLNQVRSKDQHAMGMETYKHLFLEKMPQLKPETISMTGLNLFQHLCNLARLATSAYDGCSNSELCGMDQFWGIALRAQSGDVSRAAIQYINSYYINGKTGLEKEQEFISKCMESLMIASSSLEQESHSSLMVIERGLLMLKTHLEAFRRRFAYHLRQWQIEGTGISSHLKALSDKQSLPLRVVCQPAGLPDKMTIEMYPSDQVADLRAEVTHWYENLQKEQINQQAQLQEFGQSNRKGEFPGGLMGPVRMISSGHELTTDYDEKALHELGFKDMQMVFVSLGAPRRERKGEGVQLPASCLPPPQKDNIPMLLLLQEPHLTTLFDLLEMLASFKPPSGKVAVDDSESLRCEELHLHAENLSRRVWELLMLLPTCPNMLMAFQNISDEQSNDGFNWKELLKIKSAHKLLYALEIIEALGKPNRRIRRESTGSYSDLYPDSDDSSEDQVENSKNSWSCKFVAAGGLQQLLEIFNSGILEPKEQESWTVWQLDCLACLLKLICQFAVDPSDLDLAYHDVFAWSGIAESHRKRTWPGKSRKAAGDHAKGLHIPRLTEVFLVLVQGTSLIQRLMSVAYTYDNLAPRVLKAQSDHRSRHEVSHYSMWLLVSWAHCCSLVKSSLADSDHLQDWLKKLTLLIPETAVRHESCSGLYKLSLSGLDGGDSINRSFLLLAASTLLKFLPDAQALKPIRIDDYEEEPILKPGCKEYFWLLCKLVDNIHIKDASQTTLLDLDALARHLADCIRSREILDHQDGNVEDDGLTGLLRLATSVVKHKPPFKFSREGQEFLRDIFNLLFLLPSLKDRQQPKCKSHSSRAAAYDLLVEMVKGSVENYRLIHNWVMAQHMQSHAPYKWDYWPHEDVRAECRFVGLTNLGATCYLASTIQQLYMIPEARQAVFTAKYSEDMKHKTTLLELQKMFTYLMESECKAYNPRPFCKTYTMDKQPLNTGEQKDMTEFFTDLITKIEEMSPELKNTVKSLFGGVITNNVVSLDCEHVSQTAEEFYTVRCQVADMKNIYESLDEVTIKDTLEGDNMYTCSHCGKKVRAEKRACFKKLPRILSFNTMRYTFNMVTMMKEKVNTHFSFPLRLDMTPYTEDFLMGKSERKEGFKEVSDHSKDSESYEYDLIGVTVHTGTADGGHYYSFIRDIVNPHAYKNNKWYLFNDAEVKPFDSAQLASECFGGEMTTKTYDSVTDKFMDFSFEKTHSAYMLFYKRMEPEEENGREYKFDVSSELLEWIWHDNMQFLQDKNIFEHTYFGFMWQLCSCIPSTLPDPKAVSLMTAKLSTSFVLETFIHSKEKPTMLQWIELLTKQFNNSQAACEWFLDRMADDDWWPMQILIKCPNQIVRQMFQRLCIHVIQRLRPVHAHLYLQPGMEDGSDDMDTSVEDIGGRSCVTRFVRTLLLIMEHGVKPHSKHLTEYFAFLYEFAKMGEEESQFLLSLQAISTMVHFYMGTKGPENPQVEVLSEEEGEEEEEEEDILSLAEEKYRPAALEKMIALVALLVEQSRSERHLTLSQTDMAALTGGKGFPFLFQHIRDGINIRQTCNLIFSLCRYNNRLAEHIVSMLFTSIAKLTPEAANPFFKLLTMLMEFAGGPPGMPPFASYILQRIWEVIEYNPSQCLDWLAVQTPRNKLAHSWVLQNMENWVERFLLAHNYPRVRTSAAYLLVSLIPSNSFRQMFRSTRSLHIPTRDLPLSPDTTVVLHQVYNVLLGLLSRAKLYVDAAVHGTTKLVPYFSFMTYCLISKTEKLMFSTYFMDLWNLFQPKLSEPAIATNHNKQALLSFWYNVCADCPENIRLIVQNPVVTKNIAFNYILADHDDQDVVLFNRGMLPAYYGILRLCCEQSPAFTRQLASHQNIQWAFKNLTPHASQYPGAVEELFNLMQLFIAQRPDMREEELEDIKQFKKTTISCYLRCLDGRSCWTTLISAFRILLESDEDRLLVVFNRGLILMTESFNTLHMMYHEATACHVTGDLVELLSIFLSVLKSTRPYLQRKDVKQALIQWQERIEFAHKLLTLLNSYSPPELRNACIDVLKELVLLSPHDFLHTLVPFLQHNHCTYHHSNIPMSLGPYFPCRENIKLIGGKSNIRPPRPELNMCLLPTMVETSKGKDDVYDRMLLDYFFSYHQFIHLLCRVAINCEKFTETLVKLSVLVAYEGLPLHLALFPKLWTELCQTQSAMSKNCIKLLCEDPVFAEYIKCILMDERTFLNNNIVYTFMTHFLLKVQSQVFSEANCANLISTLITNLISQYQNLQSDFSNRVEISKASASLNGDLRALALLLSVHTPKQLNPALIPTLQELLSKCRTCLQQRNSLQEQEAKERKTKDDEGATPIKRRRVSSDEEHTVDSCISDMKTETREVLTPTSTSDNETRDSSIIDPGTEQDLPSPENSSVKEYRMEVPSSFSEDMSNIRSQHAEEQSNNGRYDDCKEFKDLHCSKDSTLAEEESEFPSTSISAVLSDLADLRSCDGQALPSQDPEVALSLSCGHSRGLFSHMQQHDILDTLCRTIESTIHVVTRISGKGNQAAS

O=C(CCl)N1CCOC(CCc2ccccc2)C1 (stereo not given)
inactive: USP34 -0.338 | USP36 0.0399 | USP38 -0.227 | USP39 0.136 | USP4 -0.729
